In all, about 68,000 sequences were measured (“fluorescence intensity (a.u.)”: median about 9,100, highest 2% from about 16,000 on). The sample as a whole holds a higher share of the highest values than the screen did.

The target of the assay is OsWRKY34 (Oryza sativa, UniProt Q0JBA9 1-250). In words: protein-binding microarray (RPBM); PBS, 2% BSA, 51.3 ng/ul salmon testes DNA, 50 uM zinc acetate, 200 nM TF, 25 C, 1 h; high values mean tight binding. As to conditions: protein: recombinant; tags: N-terminal polyhistidine and DsRed monomer fusion (pET32a); label: CyDye5-dUTP incorporated in the synthesized complementary strand; 3' TTTTT single-stranded linker to array surface; dsDNA, one strand shown. The essentials: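 The binding signal is fluorescence intensity per feature, in arbitrary units, read on an Axon 4000B scanner. Polyhistidine- and DsRed-tagged transcription factors (N-terminal fusions) from E. coli BL21-CodonPlus were purified on Ni–NTA and applied at 200 nM for 1 h at 25 °C to a double-stranded, BSA-blocked custom Agilent array in buffer with 50 µM zinc acetate.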
Sequence of OsWRKY34 (Q0JBA9 entry or part of it): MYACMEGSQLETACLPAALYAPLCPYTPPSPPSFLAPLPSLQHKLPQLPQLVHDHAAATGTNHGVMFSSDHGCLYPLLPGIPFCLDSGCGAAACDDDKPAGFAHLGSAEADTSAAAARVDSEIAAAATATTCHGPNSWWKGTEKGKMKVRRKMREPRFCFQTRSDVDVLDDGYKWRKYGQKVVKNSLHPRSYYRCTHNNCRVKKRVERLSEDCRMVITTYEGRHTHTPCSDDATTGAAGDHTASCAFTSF
Regarding “GGGCGGAGCGGGGCGGAGGGAGAGGAGGGAGAGGAGGGAGCGGAGTCACCTAGTGCAG”, the binding signal was 8480 fluorescence intensity (a.u.).

Regarding “AAATATACAACTCTTGGACGCCCTTACATCTCTCCATTGTCGGAGTCACCTAGTGCAG”, the binding signal was 8230 fluorescence intensity (a.u.).

For “GGTGGGCCGGGCTTTGCTTTTGCTTTAAACATTTGCGTGGCGGAGTCACCTAGTGCAG”, the binding signal was 8680 fluorescence intensity (a.u.).

Take “GTCACTTCTCCTTTTTTTTTGGCATGCAATAGACTTCCTTCGGAGTCACCTAGTGCAG”: the binding signal is 8780 fluorescence intensity (a.u.).

In the case of “CTCCTCCCAACTTTCCCCTTTGCTACAGTAGCTCCTTCTTCGGAGTCACCTAGTGCAG”, the binding signal was 8100 fluorescence intensity (a.u.).

Consider “GACTTTTTAGCACATTTTTGACCGTTCATCTTATTCAAAACGGAGTCACCTAGTGCAG”, for which the binding signal is 8780 fluorescence intensity (a.u.).

As to “AGGTGGTGTAGCGCGCGCGGGTGGGGTTGGGTTACGTGGTCGGAGTCACCTAGTGCAG”, the binding signal is 15600 fluorescence intensity (a.u.).

With “GCGTGCTAAACCCTTGTGATCCGTGTATTTAACCACCTTCCGGAGTCACCTAGTGCAG”, the binding signal was 11700 fluorescence intensity (a.u.).

“TTGACGGAGCATCTATACCCGGTTTTGTAGTTCATGAACACGGAGTCACCTAGTGCAG”: the binding signal is 9100 fluorescence intensity (a.u.).

In the case of “CAGTCTGTCTTGGTCTCTTTGTTCAGTCATGGTCTCTCTTCGGAGTCACCTAGTGCAG”, the binding signal was 19000 fluorescence intensity (a.u.).

“AGGTCATCGCAGGGCTCCTCTCCATCGCAGCCGCTCCAGCCGGAGTCACCTAGTGCAG”: the binding signal is 8910 fluorescence intensity (a.u.).

Regarding “CAGGGGTGGGTGTTAGCTGTTGTGCAAGAAGTGGTGTTTGCGGAGTCACCTAGTGCAG”, the binding signal was 10600 fluorescence intensity (a.u.).

As for “GTTCAGTCACTCGCACGCTCGCTCGATCACCCGGCCGCCGCGGAGTCACCTAGTGCAG”, the binding signal was 10200 fluorescence intensity (a.u.).

On to “ACAGCGGTTTTGGTTGACGTAGTGCCTATGTGGCGTTGACCGGAGTCACCTAGTGCAG”, for which the binding signal is 11700 fluorescence intensity (a.u.).

As for “GCTGCGCACCTAATGCTACTGTTTTGTTAGTATTTATTTACGGAGTCACCTAGTGCAG”, the binding signal was 8460 fluorescence intensity (a.u.).

As to “AGCACATATTTGACCGTTCGTCTTATTCAAAAACTTTTATCGGAGTCACCTAGTGCAG”, the binding signal is 8540 fluorescence intensity (a.u.).

Turning to “ACTGTCGTGCCACAGTGGACGTGTGCGGCAGGTGAAGCACCGGAGTCACCTAGTGCAG”, the binding signal was 49100 fluorescence intensity (a.u.).

Regarding “AATTTCTGCTGCCATTTTCTATGTTCTTTAGTCTAAGTTTCGGAGTCACCTAGTGCAG”, the binding signal was 14700 fluorescence intensity (a.u.).

“GGCCGAGCAGGTCTCCCGCGCCTTCGACATCCCTCTGCCACGGAGTCACCTAGTGCAG”: the binding signal was 8600 fluorescence intensity (a.u.).

As for “GTCCGTCTTGTTTTCTCCTGCGTCACAATTGTCCCGTATTCGGAGTCACCTAGTGCAG”, the binding signal is 18500 fluorescence intensity (a.u.).

In the case of “AGAAAGCCCATTTTGCCCTTTGTGCTTCAGAACATCGAGCCGGAGTCACCTAGTGCAG”, the binding signal is 8020 fluorescence intensity (a.u.).

As to “CTGTTGACTTTTTCTTATATGTTTGACCATTCGTCTTATTCGGAGTCACCTAGTGCAG”, the binding signal was 24600 fluorescence intensity (a.u.).

As for “GCTGGAGGGGCTGGGGTATGTTCTTTTTGTATATGACGTTCGGAGTCACCTAGTGCAG”, the binding signal was 20300 fluorescence intensity (a.u.).

With “ACCACGTCCCTTTCCATTTTCCCTTGTTTTTTTTCCTCCTCGGAGTCACCTAGTGCAG”, the binding signal is 11200 fluorescence intensity (a.u.).

Turning to “TCCTCTCCCACCAATCCTTTGATCCATTCATCCCAACTTCCGGAGTCACCTAGTGCAG”, the binding signal was 9340 fluorescence intensity (a.u.).

As to “GCTGGGAGGGAGGAGCGGGAGGCGGCGCGGCGCGTGGAGGCGGAGTCACCTAGTGCAG”, the binding signal is 8580 fluorescence intensity (a.u.).

Consider “AGAATTCCGATCGCCACCCCGCGGTTCTGCTCTCGCCGGCCGGAGTCACCTAGTGCAG”, for which the binding signal is 9150 fluorescence intensity (a.u.).

Turning to “TTTATTAGTTTGTGTCCTGGTTTTCTTTTTCAGTTAGATTCGGAGTCACCTAGTGCAG”, the binding signal is 8430 fluorescence intensity (a.u.).

As to “CTGGCCGCCATCTCCGCCAATCTCGCTGAATCGGACGCCACGGAGTCACCTAGTGCAG”, the binding signal is 8460 fluorescence intensity (a.u.).

Regarding “GTGCGTGTAAACTTTTTTGGGGTTGTTTTGGGCGGTTACTCGGAGTCACCTAGTGCAG”, the binding signal was 18200 fluorescence intensity (a.u.).

“ATCTAGCCTATCGCTCTTGTGTTCTCGGTGTGTACTTGGTCGGAGTCACCTAGTGCAG”: the binding signal is 16600 fluorescence intensity (a.u.).

On to “ATCAATTTATCACCCGCTGACTCATCTTTATTGTATCTGCCGGAGTCACCTAGTGCAG”, for which the binding signal is 8420 fluorescence intensity (a.u.).

Turning to “CCTCTAAATTTTAAGATTTTTTTAATCATTTTACCATTTTCGGAGTCACCTAGTGCAG”, the binding signal is 65200 fluorescence intensity (a.u.).

Take “GCGTTGTGGGTGTCTTGTGTTGTACTGCGTAATTCTTAAACGGAGTCACCTAGTGCAG”: the binding signal is 15000 fluorescence intensity (a.u.).

Take “CATTAGACCCTGAGGTTTTTGACTAGGCAGCCCACTTGTCCGGAGTCACCTAGTGCAG”: the binding signal is 9040 fluorescence intensity (a.u.).

Turning to “GGTTGTAGGTGGAGGAGGAGGAGGGGCGGTTCCGGAGTTTCGGAGTCACCTAGTGCAG”, the binding signal is 22600 fluorescence intensity (a.u.).

As to “ACTATGGGCTTTTGCATCAACAATTGCGAATTTTTTGTATCGGAGTCACCTAGTGCAG”, the binding signal was 9280 fluorescence intensity (a.u.).

On to “CAGGTCATTTTGGTGTGTGCTTTGCGGTATTAACTCGTGCCGGAGTCACCTAGTGCAG”, for which the binding signal is 8700 fluorescence intensity (a.u.).

For “GAGGGAGGGAGGGAGGGAGGGCGTGTAGCGTAGTTGGTGTCGGAGTCACCTAGTGCAG”, the binding signal was 18800 fluorescence intensity (a.u.).

Consider “GATTTAGAGTTGGAGTCAGTCGGTTTGACCAGCCACATGCCGGAGTCACCTAGTGCAG”, for which the binding signal is 8690 fluorescence intensity (a.u.).

For the sequence “TACCGATGGGGCTCTTATACTCCAACTCTTGCCCTGTTTACGGAGTCACCTAGTGCAG”, the binding signal is 9020 fluorescence intensity (a.u.).

With “TGATTTTTTTTTTGTTTCACAGTGCACAGACCAATGTTTCCGGAGTCACCTAGTGCAG”, the binding signal was 8320 fluorescence intensity (a.u.).

Values taken from PMC7819943, “Rice protein-binding microarrays: a tool to detect cis-acting elements near promoter regions in rice”.
